In all, about 25,000 sequences were measured (“ln(normalized median fluorescence intensity)”: median about 7.1, highest 2% from about 10 on). This excerpt belongs to a sample that is enriched for the highest values.

The assay concerns PfSIP2 AP2 domain 1 (GST-tagged). Put plainly: gcPBM binding intensity (ln(normalized median fluorescence intensity)); higher = stronger DNA binding. In short, it runs like this: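 GST-fused DNA-binding domains of P. falciparum, expressed in E. coli, were applied at about 25 μg on average for 1 h to an Agilent 4 × 180k array of primer-extended double-stranded 36-bp intergenic genomic probes and negative controls. Binding intensity is the highest Masliner-normalised natural-log median intensity across replicate spots of either probe orientation, measured with Alexa488 anti-GST antibody and a 488 nm scan.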
With “TAAATCAAAATAATTTAACACACAATTTTAATACTG [CACACA_site8744]”, the “gcPBM binding intensity (ln)” value came to 6.67.
Under “TAAGAAATAAATAGTACACACATAGACACCCACCCA [CACACA_site8429]” stands 7.39; under “AGCACACGCAGACACACACACACACGCACACGCACA [CACACA_site6306]”, 8.43.
Next, “TAGAAAAACATTACGTGTACCAAACATCCTAGCAAC [XGTACX_site4888]”: 7.19; “TATATACTCAGACATACACACAAATAAAAAAACACC [CACACA_site5820]”: 8.07; “GTTATAAATAAATACACACATACAAAAATATGACGT [CACACA_site1154]”: 6.94.
Under “TACGCACAAAAATATACACACACACCGATATATTTA [CACACA_site9213]” stands 7.15; under “ATAGTTTTATATAAATGTACAAATGATTTCAAATAG [XGTACX_site8236]”, 7.08; under “AAATAAATAAATATACGTACATATATATAATATATA [XGTACX_site5124]”, 7.23.
On to “ATGTATATAATATTATGTACATATATGAAATATTTT [XGTACX_site8168]”, for which the “gcPBM binding intensity (ln)” value was 7.02.
Next, “TGTGCACGCATATACACACACAAATACAATGATAAA [CACACA_site6656]”: 10.6; “ATATGTTTTGTTTACGTGCACTGCTTTGTTTATATA [GTGCAC_site9622]”: 9.56.
Under “TATGAGAAAAAAAGTACATGCACAAAATGTATATGT [TGCATGCA_site789]” stands 7.3; under “TTTTTTTCTAATTATGCACACATATCAAAATATTCA [CACACA_site8886]”, 10.3.
Next, “TTTTTATTTTATAATATATTCCTTTTCCTTTCTTTC [CACACA_negctrl_site245]”: 6.64; “AATTAAAAAATTATCACACATATATATATATATATA [CACACA_site5789]”: 9.53; “ATATGTACGCAAGGTGCACACTGGTGCATTAAAAAA [CACACA_site1801]”: 12.3.
Consider “TATTTAAAATAATAACAAAATTAACATAAATATATA [GTGCAC_negctrl_site472]”, for which the “gcPBM binding intensity (ln)” value was determined as 6.82.
Under “TTTAATTTTTATATAACACACATATTGTAATTATGT [CACACA_site4566]” stands 6.97; under “TATAACACACAATGATGTACATTACATTATTTTTTA [XGTACX_site2076]”, 7.06; under “TGTGCGGAAATAAGTGCACACATAGATATCTGTATT [CACACA_site5935]”, 10.9.
Under “AATATATACCAACATAAATATATATATATATATATA [TGCATGCA_negctrl_site334]” stands 9.89; under “AAAATACACGCATACACACACACACCCACCCATATA [CACACA_site639]”, 7.14.
Next, “TATATATAATATAGTGCATGTAAAAAATAAACCATG [TGCATGCA_site932]”: 9.18; “AAAATGGTTTATAAATGTACATATATTATATATAAC [XGTACX_site7959]”: 7.03; “TATAATATAATATATGCACACAAATATGTATATATG [CACACA_site8664]”: 7.15.
Consider “AGTATAAATAAATCATAAACATATATATATATATAT [GTGCAC_negctrl_site356]”, for which the “gcPBM binding intensity (ln)” value was found to be 9.25.
With “TATGAAGTACACAATACACACTAATTATATATAAAT [CACACA_site5444]”, the “gcPBM binding intensity (ln)” value was found to be 6.91.
Under “TGTCTTGTAAATTATTGTACTATTTAAAGTATACAA [XGTACX_site7864]” stands 7.21.
For the sequence “TTTCATAACAAAAAAGTGCAAAATAGCACGAACATT [GTGCAC_site9703]”, the “gcPBM binding intensity (ln)” value was 8.82.
With “ATATCGTGTGCATTAACACACATTTATTTGAATAAA [CACACA_site7162]”, the “gcPBM binding intensity (ln)” value came out at 7.65.
Take “TAAATATATATATGTGTGCACTTCTTCATTTTAATA [GTGCAC_site9537]”: the “gcPBM binding intensity (ln)” value was determined as 9.97.
Under “ATCATATGTATGGTGGTGCATTATGCATGAATTTTA [GTGCAC_site9798]” stands 10.2; under “ATATATATATAGTGCACACATATAAAATATATATAA [CACACA_site2745]”, 10.3.
Under “TATACGTAATAATATGCACACAAATAAACTTTATAA [CACACA_site9166]” stands 8.88; under “CCATATAATATGAACAGTACACACAAAATAAATTCG [XGTACX_site7590]”, 7.08.
Under “AATATATGGTTTCATGATATTAAATTCAAAATAATG [CACACA_negctrl_site318]” stands 6.75; under CATCATCTTTTAAAGGTGCATAATAATATTGTTAAT, 11.1; under ATGTTTTAATGAGGTTTGCACTATATTTTAATGAAC, 8.64.
For ATTTTAAAAAGGATAGTGCAAATGTTAAAATAGGAC, the “gcPBM binding intensity (ln)” value came to 8.74.
Take “ATATAAATTTTTTATGAACACACAAATACAGACACT [CACACA_site8848]”: the “gcPBM binding intensity (ln)” value turned out to be 7.37.
Under “AACACACACATATATATATATATATATATATATATA [GTGCAC_negctrl_site573]” stands 9.64; under “TTTAATCATATGTTATATAATAAGCCCCCCCCCCAA [CACACA_negctrl_site486]”, 10.2.
Under “TATGAAAAAATATATACACACATAATAAAGGTATAT [CACACA_site3737]” stands 6.9.
As for “TATTTTCTCGTTTGCATGCACCTTATTTTATGTGGT [GTGCAC_site9470]”, the “gcPBM binding intensity (ln)” value was 10.8.
Under “TTTGTTTTTCATAGTGCACACATAACCAAAAATAGT [CACACA_site9030]” stands 10.5.
On to “ATTTTTTTGGTAATTTGTACATAATATATACATAAT [XGTACX_site3742]”, for which the “gcPBM binding intensity (ln)” value was found to be 7.21.
Next, “TTTTCAATATATTAATGTACGAATACGCAAATAAGA [XGTACX_site1613]”: 7.23.
Under GCAAATCATGCTATGGTGCATATGTAAGATGAGCAT stands 10.6.
Next, “GTACACCTATAATATACACACAACAAATATGCACAT [CACACA_site6603]”: 8.84; “TTTTTTAGATTACATAAATATAAATATAAATATATA [GTGCAC_negctrl_site459]”: 6.68; “TTTGAGTGCACATACACACAGACATACATTTAAATA [CACACA_site3403]”: 11.9.
Consider AATATTTCTCATTTTGTGCACTGAAAAATGTAATAT, for which the “gcPBM binding intensity (ln)” value was 10.2.
On to “TATTATATATTAAATGCATGTAAAAATAATATTAAA [TGCATGCA_site643]”, for which the “gcPBM binding intensity (ln)” value is 7.02.
Turning to “GGAGCACCCAGACACACACACACATATATATATATA [CACACA_site336]”, the “gcPBM binding intensity (ln)” value turned out to be 9.19.
Next, “ATTTTTTTTTCTTTCGCACACGTGAAAGAATTTCTA [CACACA_site2052]”: 7.13; “GGTATATATTCTATCACACATATTTCCATGAAAATA [CACACA_site4728]”: 7.29; “ATATATATTAAAAATAGTACATATAATAAAAATCAT [XGTACX_site4265]”: 7.11.
Take “TTATTTATGATATATACACACTAACATTATTTATCC [CACACA_site6720]”: the “gcPBM binding intensity (ln)” value amounted to 6.95.
For the sequence “GTTAATATTTTTGGGGGTACTTAAAAAAAAAAAAAA [XGTACX_site1477]”, the “gcPBM binding intensity (ln)” value came out at 7.78.
Next, “TTTTTTTTTTTTTTTGCATGTTGAAAATAAAATTAT [TGCATGCA_site86]”: 6.92.
Regarding “TAATTACACTTTAAAAGTACATATATAATAACATTA [XGTACX_site379]”, the “gcPBM binding intensity (ln)” value was 7.04.
For the sequence “GCATGTATAATGGTAGTGCATATAATAATATAATAA [GTGCAC_site9548]”, the “gcPBM binding intensity (ln)” value turned out to be 9.06.
Under “CTATTAAAAAAATTATGTACACAACGTCTCTATATA [XGTACX_site4813]” stands 7.01.
Next, AATAAATACTAAATGGTGCAAAATTTTTTAACACTG: 10.7.
Next, ATAAACATATAAAAAGTGCATATTCATATATCTACT: 8.7.
As to “CACCCTTTACACAAGGTGCATACTTTATTATATTTT [GTGCAC_site9778]”, the “gcPBM binding intensity (ln)” value was determined as 10.6.
Next, “AATTTATAAATAATTAATTTGATAAATTATAAAGGG [GTGCAC_negctrl_site544]”: 7.02; “AAAATTAAAAATAACACACACATATTTATATTTATA [CACACA_site7329]”: 6.87.
Consider “TTGGGTGCATATATTTGTACACATTATTTCTATTTT [XGTACX_site3688]”, for which the “gcPBM binding intensity (ln)” value amounted to 12.
For “TTTTTTAAATATATGGTGCATAGAAAGATATTATAC [GTGCAC_site9984]”, the “gcPBM binding intensity (ln)” value came out at 10.
As for “AAAGGTTCACATTATATAGTTATGTAATATATATGT [CACACA_negctrl_site542]”, the “gcPBM binding intensity (ln)” value worked out at 6.84.
Next, “ATATTTTATAATTTTACACACCATATAAAATAATTC [CACACA_site2797]”: 7.16; “AATATTTTTTTTTAAACATGCATATTTGCATTACCC [TGCATGCA_site437]”: 6.99.
For the sequence “TATGTGCACCCATATACACACACAAATACAATGATA [CACACA_site8295]”, the “gcPBM binding intensity (ln)” value was found to be 12.3.
Next, “TTATTTTTATATTTCACACACATATACTTTTACATA [CACACA_site4097]”: 7.28; “TTTATTTTATCATTTGCACACGCACCCAGACATAAA [CACACA_site4347]”: 10.8; “ATTTATTTTATATGTTGTACAAACATTTTAAAACAT [XGTACX_site6919]”: 6.95.
Next, “TATATATATATAGACACACACACACCCATATATATA [CACACA_site4117]”: 9.12; “TAATATGAAAAGTGTACACACGCACAGACAAAAAAA [CACACA_site5594]”: 7.33.
Next, “TTATAAATATAATTTTGTACATATATATATATATAC [XGTACX_site5064]”: 7.39; “AAAAATAAATATATATGTACACATATGTATACAATA [XGTACX_site4692]”: 7.03.
Turning to “AGGATATGCAGACACACACACATATAGATTTATATA [CACACA_site7100]”, the “gcPBM binding intensity (ln)” value is 7.08.
For “ATATTAACTATCATAACACACACAGTAGACATATTT [CACACA_site6941]”, the “gcPBM binding intensity (ln)” value turned out to be 6.99.
Under “AAATATTCATAGTATACACACATTTATTTATAACCA [CACACA_site6502]” stands 6.9; under “TTTTAAAAAAATAAAAAATAATAAAAAAAATAAAAA [CACACA_negctrl_site1693]”, 6.76; under “TACATATAAATAATAACACACACCTAGGTACATGGA [CACACA_site838]”, 6.89.
Consider “GGGTTTTTTATTAATACATGCATGGAAACGCACTAT [TGCATGCA_site1000]”, for which the “gcPBM binding intensity (ln)” value stood at 10.3.
Next, “CACATAAAATAAGGTGCATGCAAACGAGAAAATAAA [TGCATGCA_site75]”: 11.
Under “ATCGGTAATATTAACACACACATTTATATATATTTA [CACACA_site1084]” stands 7.2; under “TTTTAACAAAAAAAAAGAAAAGAAAAGAAAATAATA [XGTACX_negctrl_site530]”, 6.54; under “TTTGAATCCTTATATACACACATTATGTAATATTAT [CACACA_site561]”, 7.1.
Under “GATTTTAATGGGTGTACACATTTATTTATATAAAGT [CACACA_site5317]” stands 7.54; under TTTTTTTTTTTGTGAGTGCACGTATGAAGAGAAAAA, 10.8.
Consider “CAAATAATATTATGAAGTACTTCAAATTTTGAAAGA [XGTACX_site2530]”, for which the “gcPBM binding intensity (ln)” value came out at 6.98.

The values are drawn from the supplement of paper PMC11417369.
